From PubChem BioAssay (EPA / NIEHS)
The source made the active and inactive calls. The calls were made as follows: active = hit-call score of the fitted dose curve at least 0.9, where 1 is the maximum; inactive = score below 0.9.

Read-out: Plasminogen activator inhibitor-1 (PAI1), SERPINE1 (gene 5054)
Experiment: BSK_hDFCGF_PAI1: BioMAP Diversity Plus: hDFCGF Assay for Plasminogen activator inhibitor-1 (PAI1) Biomarker Activity (AID 2283066)
Settings: primary human foreskin fibroblasts; actives raise or lower the signal
Protocol: BSK_hDFCGF is a cell-based, multiplexed-readout assay that uses foreskin fibroblast, a human skin primary cell, with measurements taken at 24 hours after chemical dosing in a 96-well plate.BSK_hDFCGF_PAI1 is an assay component measured in the BSK_hDFCGF assay. It measures PAI-1 antibody related to regulation of gene expression using ELISA technology.Data from the assay component BSK_hDFCGF_PAI1 was analyzed into 1 assay endpoint. This assay endpoint, BSK_hDFCGF_PAI1, was analyzed with bidirectional fitting relative to DMSO as the negative control and baseline of activity. Using a type of binding reporter, gain or loss-of-signal activity can be used to understand changes in the signaling as they relate to the gene SERPINE1. Furthermore, this assay endpoint can be referred to as a primary readout, because this assay has produced multiple assay endpoints where this one serves a signaling function. To generalize the intended target to other relatable targets, this assay endpoint is annotated to the cytokine intended target family, where the subfamily is plasmogen activator inhibitor.
The levels of cell surface (or secreted, indicated by the prefix "s") biomarker endpoints were measured by ELISA. Overt cytotoxicity to cells in confluent adherent cultures (all systems other than the BT system) was assessed by measuring total protein levels using sulforhodamine B (SRB) staining in parallel cultures at the time of biomarker measurements, indicated as SRB endpoints. For proliferation assays for adherent cell types, individual cell types are cultured at sub-confluence and relative cell numbers quantified by SRB staining at time points optimized for each system (48 h: 3C and CASM3C systems; 72 h: BT and HDF3CGF systems; 96 h: SAg system). SRB was performed by staining cells with 0.1% SRB after fixation with 10% TCA and reading wells at 560 nm.Viability and proliferation of PBMC (T cells) was quantified by Alamar Blue reduction for the SAg and BT systems. For PBMC viability (referred to as PBMC Cytotoxicity within the assay endpoint names), cells were plated (75,000/well in a 96-well plate) and then chemical samples added for 1 h before addition of activators, SEB and TSST-1 (20 ng/mL final concentration each). Cells were incubated for 90 h. Then, Alamar Blue (20 uL/well) (Invitrogen, Cat DAL1100) was added for 6 h, and the plates were read with a fluorescence microplate reader at 546/580 nm (excitation/emission). For PBMC proliferation, cells were plated and activated as above but incubated for only 16 h prior to addition of Alamar Blue. Plates were read after 6 h.

Row | Structure (SMILES) | outcome | AC50
1 | Cc1cccc(Nc2cc(Cl)nc(SCC(=O)O)n2)c1C | inactive | –
2 | Nc1ccc(S(=O)(=O)c2ccc(N)cc2)cc1 | inactive | –
3 | CC1=C(/C=C/C(C)=C/C=C/C(C)=C/CO)C(C)(C)CCC1 | – | 20.9 µM (active)
4 | Cc1ccc(N(C)C)cc1 | inactive | –
5 | O=C(OCCCCCOC(=O)c1ccccc1)c1ccccc1 | inactive | –
6 | CCCCCCCCCCCCCO | – | 12.9 µM (active)
7 | Cc1cc(=O)[nH]c(=S)[nH]1 | inactive | –
8 | CCCCN(CCCC)CCCC | inactive | –
9 | CN1CCN(Cc2cc(-c3ccc4[nH]c(=O)oc4c3)co2)[C@@H](c2ccc(F)cc2)C1 | – | 11.8 µM (active)
10 | Oc1ccc2ccccc2c1N=Nc1ccccc1 | – | 0.855 µM (active)
11 | CCCCCC(=O)O | inactive | –
12 | COc1ccc2c(c1)c(CC(=O)O)c(C)n2C(=O)c1ccc(Cl)cc1 | inactive | –
13 | CC(=O)C(C)=CC1C(C)=CCCC1(C)C (stereo not given) | inactive | –
14 | CCCCc1ccc2c(n1)[C@@H](c1ccc(OC)cc1C[C@H](C)C(=O)O)[C@H](C(=O)O)[C@H]2c1ccc2c(c1)OCO2 | inactive | –
15 | FC(F)(F)C(F)(F)C(F)(F)C(F)(F)C(F)(F)C(F)(F)CCI | inactive | –
16 | COCCOCCOC | inactive | –
17 | CCCCCCCCCCC | inactive | –
18 | NS(=O)(=O)c1cc2c(cc1Cl)NCNS2(=O)=O | inactive | –
19 | O=C(N[C@@H](Cc1ccccc1)[C@@H](O)C(=O)N1C[C@@H](O)[C@@H](O)C1)c1cc2cc(Cl)ccc2[nH]1 | inactive | –
20 | C1CCC(SSC2CCCCC2)CC1 | – | 30.8 µM (active)

Row | Structure (SMILES) | outcome | AC50
21 | C=CCc1ccc(O)c(OC)c1 | inactive | –
22 | C=CCOC(=O)c1ccccc1C(=O)OCC=C | inactive | –
23 | CCNc1cccc(C)c1 | inactive | –
24 | NC(=O)Cn1c(=O)cc(CCN2CCN(c3nccc4sccc34)CC2)c2ccc(F)cc21 | inactive | –
25 | COC(=O)c1ccc(O)cc1 | inactive | –
26 | O=c1[nH]cc(F)c(=O)[nH]1 | inactive | –
27 | O=[N+]([O-])C(CO)(CO)CO | inactive | –
28 | NCC1(Cc2noc(=O)[nH]2)CCCCC1 | inactive | –
29 | CCCCCCCCCCCC(=O)OC | inactive | –
30 | CN[C@H]1CC[C@@H](c2ccc(Cl)c(Cl)c2)c2ccc(S(N)(=O)=O)cc21 | – | 23.9 µM (active)
31 | Nc1ccccc1N | inactive | –
32 | O=C(O)Cc1ccccc1Nc1c(Cl)cccc1Cl | inactive | –
33 | Nc1ccc2c(c1)C(=O)c1ccccc1C2=O | inactive | –
34 | Cc1nc(C)nc(N2C[C@@H](C)N(c3ccnc([C@@H](C)O)n3)[C@@H](C)C2)n1 | inactive | –
35 | CNC(=O)[C@H]1O[C@@H](n2cnc3c(NCc4cc(Cl)ccc4OCc4cc(C)no4)ncnc32)[C@H](O)[C@@H]1N | inactive | –
36 | CC(=O)OCCOCCOCCOC(C)=O | inactive | –
37 | Cc1ccc(Cl)cc1 | inactive | –
38 | Cc1cccc(C)c1O | inactive | –
39 | c1cc(-c2ccncc2)ccn1 | inactive | –
40 | CC=Cc1ccc(O)c(OC)c1 | inactive | –
